Reference: PubChem BioAssay (NCATS)
Results filed as inconclusive are left out. Activity calls are given as the source filed them. Unless noted, calls come from the whole dose curve; as a rule, active = well fitted curve in the direction sought with a large enough effect; inconclusive = small, poorly fitted or top-dose-only effect, or another doubt; inactive = no such curve, though single readings can be large; an effect the other way counts as inactive or inconclusive.

Tests used:
[1] = Nrf2 qHTS screen for inhibitors: Validation (AID 493153; active = well fitted inhibition curve with a large enough effect in the main read-out, with a control signal flat, not every such curve was filed as active); conditions: Potency: luciferase luminescence; viability change: measured here: cytotoxicity max response
In short: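 A549 cells carrying ARE-firefly luciferase reporter, 5000 cells/well in 5% FBS OPTI-MEM, treated with compound over a concentration series for 18-24 h at 37 C. Luciferase luminescence gave Nrf2 activity; CellTiter-Fluor fluorescence gave viability.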

[2] = qHTS for Inhibitors of Cell Surface uPA Generation: Validation Assay (AID 493164); note: 0% is about no effect
In short: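 RAW 264.7 cells (4000/well) were plated overnight, then exposed for 18 h at 37 C, 5% CO2 to compounds in a 7-point 1:5 titration (2.45 nM–38.3 uM final). Intracellular ATP was read by ATP-Lite luminescence.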

[3] = molecular target: Galactokinase (Homo sapiens) (UniProt P51570); experiment: qHTS Validation Assay for Inhibitors of Human Galactokinase (GALK) (AID 493189); note: potency is the fitted concentration of half-maximal effect
In short: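 Inhibition was measured as remaining ATP, detected by luciferase luminescence after a 1 h room-temperature reaction. Final conditions: 5 nM GALK, 100 uM galactose, 35 uM ATP, pH 8.0 HEPES buffer.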

[4] = Validation screen for small molecules that induce DNA re-replication in SW480 colon adenocarcinoma cells (AID 504364); note: potency is the fitted concentration of half-maximal effect
In short: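 SW480 cells (250/well) exposed 48 h at 37 C, 5% CO2, then Hoechst-stained 40 min. Nuclear DNA content imaged by fluorescence scanning (405 nm excitation, 500-530 nm emission); re-replication scored as increased nuclei with elevated intensity.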

[5] = molecular target: Phosphoglycerate kinase, glycosomal (Trypanosoma brucei brucei) (UniProt P07378); experiment: qHTS Validation Assay to Find Inhibitors of Phosphoglycerate Kinase (AID 504547);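 note: control wells lack PGK and mark full inhibition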
In short: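 Inhibition of the enzyme is judged by a Kinase-Glo Plus luminescent signal following a one-hour incubation at room temperature. Because 1,3-BPG is unstable, it is made in situ by GAPDH at 100nM final; no-PGK wells define the baseline.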

[6] = molecular target: phosphoglycerate mutase (Leishmania major) (UniProt Q4Q090); experiment: qHTS Validation Assay to Find Inhibitors of Phosphoglycerate Mutase (AID 504548); conditions: Potency: inhibition qHTS; note: series mostly up to about 58 µM; % is set by controls: 0 for no effect and ±100 for the full control effect
In short: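 Lm PGAM 1.25nM final; 100 mM TEA pH 7.6, 5 mM MgCl2, 0.01% Tween-20; 45 min RT; Kinase-GloPlus, 10 min; end-point luminescence. Enzyme-free wells as negative controls.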

[7] = molecular target: Ubiquitin carboxyl-terminal hydrolase 1 (Homo sapiens) (UniProt O94782); experiment: Inhibitors of USP1/UAF1: Pilot qHTS (AID 504865); note: nearly all actives have a fitted effect of over 35% in size; note: potency is the fitted concentration of half-maximal effect
In short: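 Deubiquitinase activity followed as kinetic rhodamine fluorescence release from 150 nM Ub-Rho. 1 nM USP1/UAF1 with compound, after 15 min room-temperature preincubation, in HEPES pH 7.8 buffer containing TCEP, EDTA, BSA and Tween-20.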

[8] = qHTS for Inhibitors of ATXN expression: Validation of Cytotoxic Assay (AID 588349); note: % is set by controls: 0 for no effect and ±100 for the full control effect
In short: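 HEK293 cells treated with titrated compound for 72 hr at 37 degrees C; viability read as intracellular ATP by CellTiter Glo luminescence.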

[9] = qHTS for Inhibitors of ATXN expression: Validation (AID 588378); note: series mostly up to about 57 µM; % is set by controls: 0 for no effect and ±100 for the full control effect; nearly all actives have a fitted effect of over 75% in size
In short: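 Luciferase luminescence (Bright-Glo) from an ATXN2-FFLuc HEK293 line after 24 h compound exposure at 37 °C, preceded by a CellTiter-Fluor fluorescence viability read. Serial dilutions of a reference ATXN2 inhibitor and a luciferase inhibitor served as controls.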

[10] = molecular target: Peptidyl-prolyl cis-trans isomerase NIMA-interacting 1 (Homo sapiens) (UniProt Q13526); experiment: qHTS Validation Assay to Find Inhibitors of Pin1 (AID 504536; active = well fitted inhibition curve with a large enough effect in the polarisation, with a control signal flat, not every such curve was filed as active; the % refers to the polarisation; note: potency is the fitted concentration of half-maximal effect)
In short: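 Fluorescence polarization competition: compounds (titration) displace HiFluor-488-labeled Pin1-1b peptide from Pin1 (0.3 uM final) in pH 7.5 HEPES buffer with DTT, 10 min at room temperature; %Activity normalized to no-enzyme wells, curves fitted.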

[11] = molecular target: DNA dC->dU-editing enzyme APOBEC-3G (Homo sapiens) (UniProt Q9HC16); experiment: qHTS for inhibitors of Vif-A3G interactions: Validation (AID 588379); note: 0% is about no effect
In short: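 HeLa cells stably expressing Vif and A3G-eYFP, 700 cells/well, incubated overnight at 37 deg C, then exposed to compound overnight at 37 deg C. Inhibition of Vif-mediated degradation read as increased yellow fluorescence (Ex 488/Em 500-530) by laser-scanning cytometry.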

[12] = molecular target: Estrogen receptor (Homo sapiens) (UniProt P03372); experiment: qHTS assay for small molecule agonists of estrogen receptor alpha signaling (AID 588514; calls by dose curve;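 note: 0% = vehicle only and 100% = reference agonist; nearly all actives have a fitted effect of over 70% in size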)
In short: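 ER-alpha-UAS-bla GripTite HEK293 cells, 5000/well in 2% charcoal/dextran-stripped FBS medium, treated with compound titrations 18 h at 37 C. CCF4 beta-lactamase read by fluorescence after 2 h RT; normalised to 20 nM 17-beta-estradiol (100%) and DMSO (0%), Hill fit for EC50 and efficacy.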

[13] = molecular target: Androgen receptor (Homo sapiens) (UniProt P10275); experiment: qHTS assay for small molecule agonists of androgen receptor signaling (AID 588515; active = well fitted curve in the direction sought with a large enough effect in the signal ratio, with a control signal flat; the % refers to the signal ratio; note: % is set by controls: 0 for no effect and ±100 for the full control effect); conditions: AR-UAS-bla HEK293, beta-lactamase ratio, agonist 16 h; stronger effect = higher value
In short: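 EC50 and efficacy came from Hill fits of titrations (up to 92 uM) normalized to 30 nM R1881 as 100% and DMSO as 0%. Compound exposure was 16 h at 37 C on AR-UAS-bla HEK293 cells, with a 405/460/530 nm CCF4 fluorescence read.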

[14] = molecular target: Androgen receptor (Homo sapiens) (UniProt P10275); experiment: qHTS assay for small molecule antagonists of androgen receptor signaling (AID 588516; active = well fitted curve in the direction sought with a large enough effect in the signal ratio, with a control signal flat, not every such curve was filed as active; the % refers to the signal ratio; note: % is set by controls: 0 for no effect and ±100 for the full control effect)
In short: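 Antagonist mode: inhibition of R1881-stimulated (10 nM final) bla reporter in GeneBLAzer AR HEK 293 cells, 16 h at 37C, compounds titrated. IC50 and efficacy from Hill-equation fits of 405/460–530 nm FRET ratios.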

[15] = molecular target: Glucocorticoid receptor (Homo sapiens) (UniProt P04150); experiment: qHTS assay for small molecule antagonists of glucocorticoid receptor signaling (AID 588533; active = well fitted inhibition curve with a large enough effect in the signal ratio, with a control signal flat, not every such curve was filed as active; the % refers to the signal ratio)
In short: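 Antagonist-mode qHTS: compound titrations added to GRE-bla HeLa cells, then dexamethasone 2 nM final; 18 h, 37 C. CCF4 FRET fluorescence normalized to dexamethasone and DMSO; IC50 from Hill fit.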

Sequence of Galactokinase (Homo sapiens) (P51570 whole entry, looked up): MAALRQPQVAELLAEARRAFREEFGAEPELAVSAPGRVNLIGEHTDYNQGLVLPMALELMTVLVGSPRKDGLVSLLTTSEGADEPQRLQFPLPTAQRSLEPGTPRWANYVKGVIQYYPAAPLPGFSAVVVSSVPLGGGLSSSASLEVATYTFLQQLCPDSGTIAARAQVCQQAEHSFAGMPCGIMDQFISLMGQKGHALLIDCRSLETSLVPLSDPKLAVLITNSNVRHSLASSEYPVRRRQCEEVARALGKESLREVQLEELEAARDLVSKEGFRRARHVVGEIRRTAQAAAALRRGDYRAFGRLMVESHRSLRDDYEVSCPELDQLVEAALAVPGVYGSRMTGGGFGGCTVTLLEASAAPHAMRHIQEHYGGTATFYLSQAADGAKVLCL
Sequence of Ubiquitin carboxyl-terminal hydrolase 1 (Homo sapiens) (O94782 whole entry, looked up): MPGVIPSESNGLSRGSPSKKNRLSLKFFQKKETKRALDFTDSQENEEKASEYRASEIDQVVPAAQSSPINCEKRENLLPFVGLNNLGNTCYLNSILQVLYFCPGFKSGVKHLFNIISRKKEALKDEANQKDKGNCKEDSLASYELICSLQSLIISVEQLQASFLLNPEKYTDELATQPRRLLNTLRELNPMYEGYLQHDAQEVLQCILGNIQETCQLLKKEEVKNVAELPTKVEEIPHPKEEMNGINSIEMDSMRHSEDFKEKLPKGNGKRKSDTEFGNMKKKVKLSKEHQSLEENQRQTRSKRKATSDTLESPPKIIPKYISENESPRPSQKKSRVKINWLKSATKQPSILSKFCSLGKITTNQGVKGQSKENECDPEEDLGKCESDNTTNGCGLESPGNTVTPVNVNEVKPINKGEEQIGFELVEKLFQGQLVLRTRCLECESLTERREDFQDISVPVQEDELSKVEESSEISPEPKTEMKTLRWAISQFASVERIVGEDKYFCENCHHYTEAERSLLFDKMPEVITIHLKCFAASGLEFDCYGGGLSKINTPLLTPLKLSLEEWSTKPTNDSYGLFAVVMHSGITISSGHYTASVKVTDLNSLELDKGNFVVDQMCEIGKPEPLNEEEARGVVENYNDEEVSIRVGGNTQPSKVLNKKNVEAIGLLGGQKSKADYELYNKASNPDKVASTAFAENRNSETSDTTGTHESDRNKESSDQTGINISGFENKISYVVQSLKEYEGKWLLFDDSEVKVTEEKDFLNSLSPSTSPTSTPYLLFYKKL
Sequence of DNA dC->dU-editing enzyme APOBEC-3G (Homo sapiens) (Q9HC16 whole entry, looked up): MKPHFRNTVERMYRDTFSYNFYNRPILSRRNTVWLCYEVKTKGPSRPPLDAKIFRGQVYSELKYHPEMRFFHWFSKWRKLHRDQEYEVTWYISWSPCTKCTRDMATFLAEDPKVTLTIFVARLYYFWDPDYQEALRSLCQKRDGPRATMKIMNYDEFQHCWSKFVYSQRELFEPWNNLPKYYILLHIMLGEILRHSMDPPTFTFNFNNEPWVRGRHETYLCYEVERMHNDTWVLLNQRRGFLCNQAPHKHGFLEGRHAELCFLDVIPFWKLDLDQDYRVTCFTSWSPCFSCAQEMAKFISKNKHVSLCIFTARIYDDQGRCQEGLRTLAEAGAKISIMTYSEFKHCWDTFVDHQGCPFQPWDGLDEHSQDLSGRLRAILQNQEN
Sequence of Phosphoglycerate kinase, glycosomal (Trypanosoma brucei brucei) (P07378 whole entry, looked up): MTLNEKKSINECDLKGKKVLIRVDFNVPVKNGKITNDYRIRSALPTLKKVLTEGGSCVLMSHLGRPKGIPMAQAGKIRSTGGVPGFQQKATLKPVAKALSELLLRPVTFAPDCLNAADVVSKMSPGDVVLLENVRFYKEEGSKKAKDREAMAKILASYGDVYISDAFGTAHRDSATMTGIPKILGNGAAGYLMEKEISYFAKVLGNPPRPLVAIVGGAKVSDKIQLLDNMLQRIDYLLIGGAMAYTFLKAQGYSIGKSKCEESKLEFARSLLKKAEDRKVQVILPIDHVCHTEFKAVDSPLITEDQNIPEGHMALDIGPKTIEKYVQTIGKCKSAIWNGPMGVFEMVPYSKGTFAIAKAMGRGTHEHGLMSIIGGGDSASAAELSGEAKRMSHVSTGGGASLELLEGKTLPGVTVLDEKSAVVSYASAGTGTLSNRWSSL
Sequence of Peptidyl-prolyl cis-trans isomerase NIMA-interacting 1 (Homo sapiens) (Q13526 whole entry, looked up): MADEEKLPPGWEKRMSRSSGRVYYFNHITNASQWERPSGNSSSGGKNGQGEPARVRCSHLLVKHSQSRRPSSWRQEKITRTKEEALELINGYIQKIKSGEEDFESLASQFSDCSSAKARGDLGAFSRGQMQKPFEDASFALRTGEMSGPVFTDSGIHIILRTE
Sequence of phosphoglycerate mutase (Leishmania major) (Q4Q090 1-553): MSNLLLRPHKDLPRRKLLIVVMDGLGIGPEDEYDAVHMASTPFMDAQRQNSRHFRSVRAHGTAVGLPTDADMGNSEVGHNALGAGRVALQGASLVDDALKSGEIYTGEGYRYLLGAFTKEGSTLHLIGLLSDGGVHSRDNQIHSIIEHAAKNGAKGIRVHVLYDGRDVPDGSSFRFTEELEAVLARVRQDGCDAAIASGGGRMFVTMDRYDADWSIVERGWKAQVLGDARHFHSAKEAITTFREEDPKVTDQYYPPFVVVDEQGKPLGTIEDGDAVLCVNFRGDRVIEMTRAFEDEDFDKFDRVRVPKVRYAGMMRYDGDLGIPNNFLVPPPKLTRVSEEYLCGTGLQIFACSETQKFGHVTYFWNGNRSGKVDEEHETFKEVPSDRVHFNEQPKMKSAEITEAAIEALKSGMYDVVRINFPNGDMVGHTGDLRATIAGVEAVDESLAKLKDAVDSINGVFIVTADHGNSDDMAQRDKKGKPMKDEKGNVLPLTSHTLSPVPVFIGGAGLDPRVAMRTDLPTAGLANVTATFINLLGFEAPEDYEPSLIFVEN
Sequence of Androgen receptor (Homo sapiens) (P10275 whole entry, looked up): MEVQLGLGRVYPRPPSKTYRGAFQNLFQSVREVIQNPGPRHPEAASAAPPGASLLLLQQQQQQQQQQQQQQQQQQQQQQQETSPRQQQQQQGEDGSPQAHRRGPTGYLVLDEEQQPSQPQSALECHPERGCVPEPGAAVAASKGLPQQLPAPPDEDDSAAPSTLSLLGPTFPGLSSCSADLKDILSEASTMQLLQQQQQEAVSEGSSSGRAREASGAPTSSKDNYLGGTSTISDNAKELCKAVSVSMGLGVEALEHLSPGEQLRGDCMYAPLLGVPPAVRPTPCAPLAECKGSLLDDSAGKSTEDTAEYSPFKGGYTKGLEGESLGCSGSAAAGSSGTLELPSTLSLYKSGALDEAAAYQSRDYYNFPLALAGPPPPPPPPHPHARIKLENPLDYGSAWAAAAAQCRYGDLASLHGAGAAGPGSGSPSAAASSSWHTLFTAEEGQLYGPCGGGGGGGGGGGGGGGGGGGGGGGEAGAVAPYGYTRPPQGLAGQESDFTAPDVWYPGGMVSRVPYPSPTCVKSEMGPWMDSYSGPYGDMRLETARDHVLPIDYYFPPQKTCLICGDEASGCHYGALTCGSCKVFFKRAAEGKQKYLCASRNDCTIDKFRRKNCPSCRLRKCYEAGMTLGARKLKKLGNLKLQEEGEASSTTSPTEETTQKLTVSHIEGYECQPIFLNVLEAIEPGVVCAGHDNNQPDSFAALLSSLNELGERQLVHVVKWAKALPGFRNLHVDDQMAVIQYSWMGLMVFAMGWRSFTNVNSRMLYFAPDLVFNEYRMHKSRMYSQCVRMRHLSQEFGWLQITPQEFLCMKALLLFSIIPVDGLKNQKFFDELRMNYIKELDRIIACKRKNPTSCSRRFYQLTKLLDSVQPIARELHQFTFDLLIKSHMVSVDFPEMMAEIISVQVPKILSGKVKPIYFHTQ
Sequence of Glucocorticoid receptor (Homo sapiens) (P04150 whole entry, looked up): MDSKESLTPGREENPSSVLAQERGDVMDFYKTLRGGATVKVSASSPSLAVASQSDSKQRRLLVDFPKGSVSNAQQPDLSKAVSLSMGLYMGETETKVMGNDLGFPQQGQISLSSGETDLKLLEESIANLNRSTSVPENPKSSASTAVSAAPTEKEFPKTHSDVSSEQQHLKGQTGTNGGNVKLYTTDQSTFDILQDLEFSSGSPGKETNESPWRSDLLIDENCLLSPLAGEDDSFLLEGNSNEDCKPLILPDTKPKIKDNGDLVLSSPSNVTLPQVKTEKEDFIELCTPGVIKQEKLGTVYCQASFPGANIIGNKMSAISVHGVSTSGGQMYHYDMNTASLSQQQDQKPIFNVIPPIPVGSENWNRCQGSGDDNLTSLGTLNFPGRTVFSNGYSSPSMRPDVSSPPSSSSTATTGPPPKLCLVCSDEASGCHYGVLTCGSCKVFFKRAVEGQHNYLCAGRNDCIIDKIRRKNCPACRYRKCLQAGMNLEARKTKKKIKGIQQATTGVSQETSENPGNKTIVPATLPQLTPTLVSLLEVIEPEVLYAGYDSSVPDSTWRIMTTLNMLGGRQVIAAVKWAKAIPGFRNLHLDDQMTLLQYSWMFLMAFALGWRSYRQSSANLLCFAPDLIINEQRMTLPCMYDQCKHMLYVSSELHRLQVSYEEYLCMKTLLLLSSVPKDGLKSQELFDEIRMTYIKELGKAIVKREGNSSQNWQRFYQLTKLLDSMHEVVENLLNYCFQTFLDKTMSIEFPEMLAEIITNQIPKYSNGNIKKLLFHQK
Sequence of Estrogen receptor (Homo sapiens) (P03372 whole entry, looked up): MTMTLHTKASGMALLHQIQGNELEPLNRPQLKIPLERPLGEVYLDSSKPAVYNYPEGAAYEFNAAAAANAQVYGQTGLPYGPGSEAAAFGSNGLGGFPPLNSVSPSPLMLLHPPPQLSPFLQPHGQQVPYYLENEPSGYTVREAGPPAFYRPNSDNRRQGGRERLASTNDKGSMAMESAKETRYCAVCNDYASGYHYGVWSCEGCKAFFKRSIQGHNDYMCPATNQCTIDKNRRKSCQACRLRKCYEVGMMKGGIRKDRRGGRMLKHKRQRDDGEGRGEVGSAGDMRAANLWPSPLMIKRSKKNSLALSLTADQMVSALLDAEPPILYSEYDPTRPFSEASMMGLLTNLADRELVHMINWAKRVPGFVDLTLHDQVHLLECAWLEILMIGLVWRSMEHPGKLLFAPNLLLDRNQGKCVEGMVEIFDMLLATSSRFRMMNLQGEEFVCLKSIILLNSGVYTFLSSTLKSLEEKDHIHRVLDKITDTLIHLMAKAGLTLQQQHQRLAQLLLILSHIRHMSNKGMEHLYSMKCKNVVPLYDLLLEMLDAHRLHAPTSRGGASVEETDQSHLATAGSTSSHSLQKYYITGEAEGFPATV

CC(N)(Cc1ccc(O)cc1)C(=O)O (stereo unspecified)
11.6%: viability change [1]
inactive: Potency [1] | outcome [2] | Potency [3] | Potency [4] | Potency [5] | Potency [6] | Potency [7] | Potency [8] | Potency [9]

CC(=O)NCCc1c[nH]c2ccc(O)cc12
-0.372%: viability change [1]
inactive: Potency [1] | outcome [2] | Potency [3] | Potency [4] | Potency [10] | Potency [6] | Potency [8] | Potency [9]

O=C(O)C1=CC(=C(c2ccc(O)c(C(=O)O)c2)c2ccc(O)c(C(=O)O)c2)C=CC1=O
inactive: Potency [1] | outcome [2] | Potency [4] | Potency [8] | Potency [9]
active: Potency [3] 14.1 µM | Potency [10] 0.675 µM | Potency [7] 8.91 µM
-5.86%: viability change [1]

N[C@H](C(=O)O)[C@H](O)C(=O)O
7.86%: viability change [1]
inactive: Potency [1] | outcome [2] | Potency [3] | Potency [4] | Potency [5] | Potency [6] | Potency [7] | Potency [8] | Potency [9] | Potency [11]

CC(N)(Cc1ccc(O)c(O)c1)C(=O)O (stereo unspecified)
inactive: Potency [1] | outcome [2] | Potency [3] | Potency [4] | Potency [10] | Potency [7] | Potency [9]
-0.588%: viability change [1]

CCCOC(=O)c1c(-c2ccccc2)nc(CC)c(C(=O)SCC)c1CCC
inactive: Potency [1] | outcome [2] | Potency [3] | Potency [4] | Potency [5] | Potency [6] | Potency [8] | Potency [9]
-5.09%: viability change [1]

CO/N=C(\C(=O)N[C@@H]1C(=O)N2C(C(=O)O)=C(CSc3nc(=O)c(O)nn3C)CSC12)c1csc(N)n1 (stereo partly specified)
inactive: Potency [1] | outcome [2] | Potency [3] | Potency [4] | Potency [5] | Potency [6] | Potency [7] | Potency [8] | Potency [9]
3.25%: viability change [1]

C=CCn1c(=O)c2c(nc(-c3ccc(S(=O)(=O)O)cc3)n2C)n(C)c1=O
9.3%: viability change [1]
inactive: Potency [1] | outcome [2] | Potency [3] | Potency [4] | Potency [5] | Potency [6]

O=c1onc2n1-c1cc(Br)ccc1OC2
inactive: Potency [1] | outcome [2] | Potency [3] | Potency [4] | Potency [10] | Potency [6] | Potency [8] | Potency [9]
-3.61%: viability change [1]

O=C(O)CCC(=O)N1CCCC1C(=O)O (stereo unspecified)
-2.91%: viability change [1]
inactive: Potency [1] | outcome [2] | Potency [3] | Potency [4] | Potency [5] | Potency [6] | Potency [7] | Potency [8]

NCCNS(=O)(=O)c1cccc2c(Cl)cccc12
-10.5%: viability change [1]
inactive: Potency [1] | outcome [2] | Potency [3] | Potency [4] | Potency [5] | Potency [6] | Potency [7] | Potency [8] | Potency [11]

CC(=O)/C(C)=N/O
inactive: Potency [1] | outcome [2] | Potency [3] | Potency [4] | Potency [5] | Potency [6] | Potency [7] | Potency [8] | Potency [9]
20.6%: viability change [1]

N[C@@H](Cc1ccc(F)cc1)C(=O)O
-9.16%: viability change [1]
inactive: Potency [1] | outcome [2] | Potency [3] | Potency [4] | Potency [5] | Potency [6] | Potency [7] | Potency [8] | Potency [9]

Cc1cc2c(cc1Cl)N(C(=O)Nc1ccnc3ccccc13)CC2
inactive: Potency [1] | outcome [2] | Potency [3] | Potency [4] | Potency [5] | Potency [6] | Potency [7] | Potency [8] | Potency [9]
1.57%: viability change [1]

Cc1cccc(C2CN(C)CCc3c2cc(O)c(O)c3Cl)c1 (stereo unspecified)
inactive: Potency [1] | outcome [2] | Potency [3] | Potency [4] | Potency [5] | Potency [6] | Potency [7]
-5.5%: viability change [1]

O=c1cc(-c2ccccc2)[nH]c2nc(Cl)ccc12
-13.6%: viability change [1]
active: Potency [4] 1.84 µM
inactive: Potency [1] | outcome [2] | Potency [3] | Potency [5] | Potency [6] | Potency [8]

CCCCCCCCCCCCCCSCC(=O)O
inactive: Potency [1] | outcome [2] | Potency [3] | Potency [4] | Potency [5] | Potency [6] | Potency [8] | Potency [9] | Potency [12] | activation [13] -2.58% | outcome [14] | Potency [15]
0.626%: viability change [1]
active: Potency [7] 25.1 µM

CC(C)NC[C@H](O)COc1ccc(CC(N)=O)cc1
-0.176%: viability change [1]
inactive: Potency [1] | outcome [2] | Potency [3] | Potency [4] | Potency [5] | Potency [6] | Potency [7] | Potency [8] | Potency [9] | Potency [11]

CC1=C(C(=O)O)N2C(=O)[C@@H](NC(=O)C(N)C3=CCC=CC3)[C@H]2SC1 (stereo partly specified)
inactive: Potency [1] | outcome [2] | Potency [3] | Potency [4] | Potency [5] | Potency [6] | Potency [7] | Potency [8] | Potency [9]
3.51%: viability change [1]

COC(=O)C(N)Cc1ccc(Cl)cc1 (stereo unspecified)
inactive: Potency [1] | outcome [2] | Potency [3] | Potency [4] | Potency [5] | Potency [6] | Potency [7] | Potency [8] | Potency [9]
9.57%: viability change [1]

CN[C@H](CC(=O)O)C(=O)O
inactive: Potency [1] | outcome [2] | Potency [3] | Potency [4] | Potency [5] | Potency [6] | Potency [7] | Potency [8] | Potency [9] | Potency [11]
-4.15%: viability change [1]

O=C(O)C1CN(CCCP(=O)(O)O)CCN1 (stereo unspecified)
8.53%: viability change [1]
inactive: Potency [1] | outcome [2] | Potency [3] | Potency [4] | Potency [5] | Potency [6] | Potency [8] | Potency [9]

O=c1ccn([C@@H]2O[C@H](COP(=O)(O)OP(=O)(O)O)[C@@H](O)[C@H]2O)c(=O)[nH]1
3.88%: viability change [1]
inactive: Potency [1] | outcome [2] | Potency [3] | Potency [4] | Potency [10] | Potency [6] | Potency [8] | Potency [9]
